# Out of some 65,000 compounds screened, about 2,100 (3.2%) showed an effect of 50% or more. The median lay at about -52%. This is one part of a sample in which strong results are shown more often than they occur.
# System: Plasmodium falciparum
# Test: Screen against P. falciparum Asexual Blood Stage (ABS), at 5uM
# Format: functional, Dd2
# Settings: tested at 5 uM
row,SMILES,INHIBITION [%]
1,COc1c(CNCc2ccccc2CO)c(C)nn1C,-2.62
2,COc1cc(CNCCc2cnn(C)c2)cc2c1OCO2,-26.5
3,CN(C)C1CCC2(CCN(Cc3nccn3C)CC2)c2ccccc21 (stereo not drawn),24.3
4,CC(C)(C)n1cc(CNc2ccc(CNS(C)(=O)=O)cc2)cn1,-25.8
5,CCc1ccc2nc(C)cc(C(=O)N[C@@H]3CNC[C@H]3O)c2c1,-22
6,CCNC(=O)C1CCN(Cc2ccc(C(=O)Nc3nnc(C)s3)cc2)C1 (stereo not drawn),-162.2
7,CC(=O)N1CCc2nc(-c3ccccc3)nc(NC(C)C)c2CC1,-25.6
8,Cc1ccc(OC2(C(=O)N(C)Cc3ccoc3)CCNCC2)cc1,63.5
9,Cc1cc2c(cc1Cl)C=CC1(CCN(CC(=O)N3CCCC3)CC1)O2,59.9
10,CN1CCN(c2ccccc2CNC(=O)CSC(F)(F)F)CC1,67.3
11,O=C1N(Cc2cccc(F)c2F)CCCC1(O)CNCc1ccccn1 (stereo not drawn),4.26
12,CC(C)(O)CN1CCN(C(=O)c2cnn(-c3ccccc3F)c2)CC1,-73.1
13,Cc1cc(=O)n2nc(Oc3ccc(F)c(F)c3)sc2n1,-13.2
14,CSc1ccc(CNc2n[nH]c(C)n2)cc1,-43.7
15,CN(Cc1cncnc1)[C@@H]1CN(Cc2ccco2)C[C@@H]2CCCO[C@@H]21,-7.65
16,O=C(CN1CCCC1c1cccs1)N1CCc2sccc2C1 (stereo not drawn),3.62
17,Cc1cccnc1CC(C)Nc1nc(N)nc2c1CCNC2 (stereo not drawn),-92
18,CN1CC[C@H]2[C@H](C[C@@H](Cn3cncn3)N2c2nccs2)C1,-37.1
19,c1ccc2c(c1)CCN(c1nc(-c3ccncc3)nc3c1CCNC3)C2,61.6
20,Cc1cc(-c2cnc(NC3CCCCC3)nc2-c2ccco2)on1,-49.1
21,c1cnc(N2CCC3(CCN(Cc4cccnc4)CC3)CC2)nc1,-71.4
22,CCCN1CCC(c2nc3ccc(NCc4cccnc4)cn3n2)CC1,-28.7

row,SMILES,INHIBITION [%]
1,Cc1nn(C)c2nc(N(CCN(C)C)C3CCCC3)sc12,-9.31
2,Cc1ccsc1CN(CCN(C)C)C(=O)c1ccccc1C#N,60.9
3,O=C(CC1CC1)N1CCC2(CCCN(CCOc3ccccc3)C2)C1 (stereo not drawn),57.8
4,CN(CC1CC1)c1ccc2ccc(C(=O)NC3CCCCC3)cn12,54.6
5,CC(C)N(CC1CCCN(CC(N)=O)C1)C(=O)OC(C)(C)C (stereo not drawn),-14.8
6,Cc1cc(C(=O)N2CCCC(n3cncn3)C2)on1 (stereo not drawn),-247
7,Cc1cccc(C(C(=O)N(C)Cc2cc(C)no2)N(C)C)c1 (stereo not drawn),49.9
8,CC(C)(C)CN1CCCC(c2nccnc2Nc2cnccn2)C1 (stereo not drawn),22.1
9,COc1ccc(-c2cc(C3CCNCC3)nc(C)n2)cc1,-57.7
10,COc1ccc(Cn2c(C3CCNCC3)cc3cccnc32)cc1,66.9
11,Cc1nc(C2CCCN2CC(=O)NCCOc2ccccc2)no1 (stereo not drawn),-62.7
12,Cn1ccnc1CN1CCC(F)(F)C2(CCN(c3cnccn3)C2)C1 (stereo not drawn),-1.72
13,COC1CCN(CCNC(=O)NC(C)c2ccc(F)c(F)c2)CC1 (stereo not drawn),45.9
14,Cc1nn(C)c(Cl)c1CNCc1cccnc1N1CCOCC1,-69.2
15,Cc1cc(C2CCCN(CCC(=O)N3CCc4ccccc43)C2)n[nH]1 (stereo not drawn),62.9
16,Cc1cccc(CN2CCc3nnc(CN4CCCC4=O)n3CC2)n1,-48.8
17,COc1ccc(-n2ccc(CNCc3ccc(OC)c(O)c3)n2)cc1,-17.9
18,Cc1nnc(N2CC[C@H]3C[C@H](C(=O)N4CCOCC4)O[C@H]3C2)s1,-42.1
19,Cc1nccn1-c1cccc(C2CCCN(C3CCCC3)C2)n1 (stereo not drawn),1.22
20,c1csc(CN2CCOCC3(CCN(C4CCOCC4)C3)C2)c1 (stereo not drawn),50.4
21,Cc1noc(CNC(=O)CN(C)c2nc3c(C)ccc(C)c3s2)n1,-71.5
22,CC(C)Nc1ncnc2c1CCN(C(=O)N1CCOCC1)CC2,-114

row,SMILES,INHIBITION [%]
1,Cc1cnn(C2CN(CC(O)c3ccccc3)C2)c1 (stereo not drawn),40.9
2,Cc1noc(C2CCN(C(=O)c3ccc(NC4CC4)nc3)CC2)n1,-9.68
3,CCn1cc(NC(=O)C2CCN(Cc3nc(C(C)C)no3)CC2)cn1,-86
4,CCOCC1CCN(C(=O)Nc2ccc3c(c2)CCCO3)C1 (stereo not drawn),-50.7
5,CC(C)c1nc(C2CCCN2Cc2nnc(C3CCC3)o2)no1 (stereo not drawn),53.5
6,CCc1nc(CC(=O)N2CCn3c(C)nnc3C2)cs1,-18.3
7,O=C(N[C@@H]1CNCCC[C@H]1O)c1ccc(OCc2ccccc2)cc1,63.2
8,Cc1nc(CN2CCN(c3nc4c(s3)c(C)nn4C)CC2)cs1,-145
9,CCN(CC)c1nc2ccsc2c(=O)n1CCC(=O)NCc1ccco1,-83
10,O=C(c1cc(-n2cccn2)ccc1Cl)N1CCCC(N2CCCC2)C1 (stereo not drawn),65.8
11,CC(C)(C)c1nnc(CN2CCCC(Cn3cncn3)C2)o1 (stereo not drawn),-204
12,CCC1c2ccsc2CCN1C(=O)NCc1cccnc1OC (stereo not drawn),46.8
13,CC(C)c1noc(CCCC(=O)N2CCN(S(C)(=O)=O)CC2)n1,-41.7
14,O[C@H]1[C@H](n2cc(CN3CCCC3)nn2)c2ccccc2C12CCNCC2,63.2
15,Cn1cc(C(NCc2ccc(F)cc2)c2cccc(F)c2)cn1 (stereo not drawn),13.6
16,O=C(O)c1cc(-c2ccn(CC3CC3)n2)n2ccccc12,-74.2
17,Cc1cnn(CCNCc2csc(-c3cccs3)n2)c1,-51.7
18,CC(=O)N1CCN(c2nc3c(cnn3C(C)(C)C)c(=O)[nH]2)CC1,-76.5
19,Cc1ccc(N2CCC(Nc3ccc4nnc(C)n4n3)CC2)nc1,-89
20,COc1ccc(-c2csc3c2c(N)nc(=O)n3CCCN(C)C)cc1,54.2
21,CCOc1ncccc1CNC(=O)c1c(C)oc(C)c1C,58.4
22,Cc1cc2c(cc1Cl)C=CC1(CCN(CC(=O)N3CCOCC3)CC1)O2,67.6

row,SMILES,INHIBITION [%]
1,COCCN1CCN(CCCS(=O)(=O)c2ccccc2)CC1C (stereo not drawn),-121
2,CCc1nc(C)c(C(=O)NCCn2nc3ccccn3c2=O)s1,-71.9
3,Fc1ccc(C2(NCc3ccccc3)CCOCC2)cc1,64.2
4,COc1cccc(CCC(=O)N2CCCCC2Cn2cccn2)c1 (stereo not drawn),-136
5,N#Cc1ccc(F)c(CNC(=O)NC(CO)Cc2ccccc2)c1 (stereo not drawn),-90.6
6,CC1CCCN1Cc1cccc(C(=O)Nc2ccc3c(c2)CCC3=O)c1 (stereo not drawn),30.1
7,CC(=O)N1CCCN(Cc2ccon2)c2ccccc21,-22.6
8,Cc1nc(CCCNC(=O)Nc2ccc(F)cc2F)n[nH]1,-12.9
9,CC(C)c1nn(C)c(N(C)C)c1CNCc1ccccc1CN(C)C,59.5
10,Cc1[nH]/c(=N\C(=O)c2csc(NCC(C)C)n2)sc1C,-31.9
11,Cc1nccc(C(=O)NC(CN2CCCC2=O)c2ccccc2)n1 (stereo not drawn),-66.1
12,COc1cccc(C(O)CNC(=O)CC2CCCCC2)c1 (stereo not drawn),-143
13,CC1CN(Cc2cccnc2)CCN1c1ccc2nncn2n1 (stereo not drawn),10.1
14,CC(C)N(C)[C@@H]1CCN(Cc2ccoc2)[C@H]1Cc1ccccc1,13.7
15,c1ccc(CN2CCC3(CC2)CCN(c2ccccn2)C3)nc1,3.14
16,Cc1ccc2cccc(S(=O)(=O)N(C)C3CCCN(C)C3)c2n1 (stereo not drawn),33.8
17,COc1nn(C)c2c1CCCN(C(=O)c1ccc3ccccc3n1)C2,-94.4
18,O=C(O)CCCC(=O)Nc1cnn(COc2ccc(F)cc2Cl)c1,-39.2
19,CCNc1nc2c(s1)C(=O)CN(C(=O)NCc1ccccc1)C2,-146
20,Cc1ccc(CCC(=O)N2CCC(Nc3cccnn3)CC2)cc1,-69.1
21,Cc1nc2sccn2c1CNC1(c2ccccc2F)CCCC1,-5.97
22,CC(=O)N[C@@H]1CN(C2CCN(c3cccc(Cl)c3)CC2)C[C@H]1C(C)C,-10.3

row,SMILES,INHIBITION [%]
1,CC(=O)N1CCC(n2ccc(-c3cnc(NCC(C)C)nc3)n2)CC1,-32.2
2,Cc1nc(CN2C(=O)C[C@H]3[C@H]2CCN3CC2CCOC2)cs1 (stereo partly drawn),-84.1
3,CCc1nnc2n1CCN(C(C(=O)NC1CC1)c1ccccc1)C2 (stereo not drawn),-119
4,CCC1c2ccccc2CCN1CCCS(C)(=O)=O (stereo not drawn),-4.08
5,Cc1nn(C)c(C)c1-c1ccnc(N(C)Cc2noc(C(C)C)n2)n1,-25.3
6,Cn1cc(CCNCc2cc(Cl)c3c(c2)OCCO3)cn1,-26.6
7,CC1CCCCN1CCNC(=O)c1ccn(-c2ccc(F)cc2)n1 (stereo not drawn),34.6
8,N[C@@H]1CC[C@@H]1NC(=O)c1ccccc1OC(F)(F)C(F)F,42.2
9,Cc1cccc(C)c1Oc1ncccc1CNC(=O)C1COC(=O)N1 (stereo not drawn),-180
10,Cc1nnc(N2CC[C@H](OCC3CC3)[C@@H](Cc3ccccc3)C2)s1,-3.27
11,CCN(CC)S(=O)(=O)N1CC[C@H](c2ccccc2)[C@@H]2[C@H]1CCCCN2C,41.2
12,Cc1ccc(N2CCN(C(=O)CN3C[C@H]4CC[C@@H]3C4)CC2=O)cc1,-73.1
13,Cc1cc(NCc2ccc(C#N)cc2)n2nc(C)cc2n1,-88.7
14,Cc1ccc(N2C[C@H]3CCC[C@@H](CN(C)C)[C@H]3C2)nn1,-54.9
15,Cn1nc(COc2cccnc2)c2c1CCN(CC1CC1)C2,-64
16,CCc1cnc(N)nc1NCCCn1nc(C)nc1C,-44.2
17,CCOc1ccc(CNC(=O)N(C)CC(C)(C)O)cc1C,-65.1
18,Cc1ccccc1C(C(=O)NCCSC(C)C)N(C)C (stereo not drawn),50.3
19,Cc1ccc(C(C(=O)NCCc2nc(C)cc(C)n2)N(C)C)cc1 (stereo not drawn),-102
20,c1ccc(OCc2ccncc2)c(CNC2CCc3ncnn3C2)c1 (stereo not drawn),-32.4

# — ChEMBL document CHEMBL4513216, “Probing the Open Global Health Chemical Diversity Library for Multistage-Active Starting Points for Next-Generation Antimalarials” (ACS Infect Dis, 2020)
